Source: PubChem BioAssay (National Center for Advancing Translational Sciences (NCATS))
Chronic BCR inh: blocks chronic active B-cell receptor signaling; ABC-DLBCL IkBa-CBG/CBR reporter, luminescence ratio, 4 h; Potency, µM (titrated, usually from 46.1 µM), inactives show at the highest dose activity change, negative = inhibition, hits mostly inhibitors; hit rate 0.05% among 340,000; AID 493014; active = well fitted inhibition curve with a large enough effect in the signal ratio, with a control signal flat, not every such curve was filed as active; inconclusive = small, poorly fitted or top-dose-only effect, or effect the other way, or a change in a side signal; the % refers to the signal ratio;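 also: potency is read from the fitted curve at half-maximal effect; plate controls were basal doxycycline-induced cells for no effect and cells given 10 µM MG132 for full effect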
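Cell line TMD8 (human ABC DLBCL), stably expressing tet-inducible CBG68-IkBa fusion and CBR; IMDM/0.5% FBS; cpd up to 46 uM; dox induction, 4 h, 37C/5% CO2; dual luminescence; green/red ratio; MG132 control.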
DT40 TDP1 no CPT: qHTS for Inhibitors of human tyrosyl-DNA phosphodiesterase 1 (TDP1): qHTS in cells in absence of CPT; hit rate 15% among 420,000; DT40 Tdp1-/- hTDP1 cells, no CPT, ATP luminescence, 48 h; Potency, µM (top dose mostly 46.2 µM), inactives show at the highest dose activity change, negative = growth inhibition, most hits filed as inhibitors; also: potency is read from the fitted curve at half-maximal effect; % is scaled to controls: 0 for no effect and ±100 for the full control effect; nearly all actives have a fitted effect of over 55% in size
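DT40 Tdp1-/-;hTDP1 cells, no CPT (DMSO vehicle only), 400 cells/well; compounds pin-transferred; ≥48 hr, 37 °C; CellTiter-Glo 30 min RT dark, luminescence read.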
TDP1 cell CPT: growth inhibition of DT40 Tdp1-/-;hTDP1 cells with camptothecin (screen for TDP1 inhibitors) | chicken DT40 Tdp1-/-;hTDP1 cells + 20 nM CPT, ATP luminescence, 48 h | Potency, µM (highest dose often 46.2 µM), for inactives: at the top dose activity change, negative = growth inhibition, actives largely listed as inhibitors | hit rate 12% among 420,000; also: potency is read from the fitted curve at half-maximal effect; % is scaled to controls: 0 for no effect and ±100 for the full control effect; nearly all actives have a fitted effect of over 55% in size
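Chicken DT40 Tdp1-/- cells complemented with human TDP1, 400 cells/well, exposed to compounds plus 20 nM camptothecin for at least 48 h at 37 C; viability read as ATP content by CellTiter-Glo luminescence.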
IL1B secr inh: inhibitors of inflammasome signaling (IL-1 beta secretion) | THP-1 LPS/ATP IL-1B secretion, AlphaLISA, 16 h; stronger effect = lower value | activity change, % at 57.5 µM | hit rate 4.7% among 360,000; in the data active = activity change below about -50%; inconclusive = mostly about -30% to -49%; also: % is scaled to controls: 0 for no effect and ±100 for the full control effect
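THP-1 cells pretreated 1 hr with compounds (up to 57.5 uM final), then stimulated with LPS (250 ng/mL final) plus ATP (1.25 mM final); secreted IL-1B measured by AlphaLISA after 16 hr, decreased signal indicating inhibition.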
MCF10A rerep: inducers of DNA re-replication in MCF 10A breast cells | Potency, µM (highest dose often 46.1 µM), for the others: at the highest dose activity, positive = re-replication, actives largely listed as activators | MCF 10A DNA re-replication, Hoechst nuclear intensity, 48 h | hit rate 2.9% among 350,000 | AID 624296; also: potency is read from the fitted curve at half-maximal effect; % of control where 0% means no effect; nearly all actives have a fitted effect of over 50% in size
SW480 rereplic: induces DNA re-replication in SW480 colon adenocarcinoma cells. SW480 DNA re-replication, Hoechst DNA content imaging, 48 h. Potency, µM (series often up to 46.1 µM), for inactives: at the highest dose re-replication activation, most hits filed as activators. hit rate 1.8% among 340,000. AID 624297; also: potency is read from the fitted curve at half-maximal effect; % of control where 0% means no effect; nearly all actives have a fitted effect of over 55% in size
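Per well, 250 cells were exposed to pinned compound for 48 hr. Nuclear DNA was visualised with Hoechst (40 min, 37 C) and total object intensity recorded by fluorescence scanning.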
Numbers without * were called inactive; ? = inconclusive; nt = not tested or not shown; [ ] = dose if it differs, or a comment. This is a sample that favours compounds with a hit; in the whole collection about 19% have one here. Unless noted, calls follow the shape of the dose curve; as a rule, active = well fitted curve in the direction sought with a large enough effect; inconclusive = small, poorly fitted or top-dose-only effect, or another doubt; inactive = no such curve, though single readings can be large; an effect the other way counts as inactive or inconclusive.

SMILES	Chronic BCR inh	DT40 TDP1 no CPT	TDP1 cell CPT	IL1B secr inh	MCF10A rerep	SW480 rereplic
CC1CCN(c2nc(-c3cccnc3)nc3scc(-c4ccccc4)c23)CC1	?	-17%	?	81	?	3%
CC(C)C(NC(=O)c1c(F)cccc1F)C(=O)NCCc1ccc(S(N)(=O)=O)cc1 (stereo not given)	?	10%	3%	18	12%	-7%
Cc1ccc2cc(C)c3nnc(SCC(=O)Nc4nc5c(s4)CCCC5)n3c2c1C	?	?	?	-24	?	?
S=C(Nc1ccc(Cl)cc1)c1nc2ccccc2s1	5%	15µM*	?	-5	?	1%
CCOc1ccc(-c2cn[nH]c2N)cc1	-8%	-24%	-19%	34	18µM*	?
COc1ccc(N=c2ssnc2Cl)cc1	-7%	9.2µM*	7.3µM*	-3	5%[9.22 µM]	1%
C[C@H]1CN=C(N(C)C)N1CC1CCCCC1	-3%	?	-6%	22	3%	-1%[9.22 µM]
Cc1cccc(N2CCN(C(=O)c3ccc(NC4=NC5CS(=O)(=O)CC5S4)cc3)CC2C)c1 (stereo not given)	0%	-23%	?	3	17%	?
CCOC(=O)C1(Cc2ccccc2C)CCCN(C(=O)c2ccoc2)C1 (stereo not given)	7%	?	-30%	-2	7%	0%
Cc1ccc(NC(=O)CSc2nc(-c3cccs3)nc3cc(=O)[nH]n23)cc1	nt	2%	3%	nt	nt	nt
COc1ccc(-c2cc(C(F)(F)F)nc(S(=O)(=O)CCCC(=O)Nc3cc(C)on3)n2)cc1OC	?	1.2µM*	0.73µM*	-110*	3.7µM*	?
Cc1ccc(S(=O)(=O)CCNC(=O)Cc2ccccc2)cc1	-2%	?	21µM*	25	8%[9.22 µM]	-1%
Fc1ccc2cnc(-c3ccccc3)c(-c3cc(C(F)(F)F)cc(C(F)(F)F)c3)c2c1	2%	16µM*	?	23	-1%	0%
Cc1cc2c(cc1S(=O)(=O)Nc1ccc(OC(F)(F)F)cc1)OCC(=O)N2	4%	?	?	35	-4%	1%
Cc1ccc(C(=O)N(C)CCOc2ccccc2)cc1S(=O)(=O)N1CCCCC1	0%	?	18µM*	0	4%	-24%
CCCn1c(C)cc(C(=O)CN2C(=O)c3ccccc3S2(=O)=O)c1C	nt	9.2µM*	?	6	nt	nt
COCCCN1C(=O)C(CC(=O)NCc2ccco2)CC(C(=O)N(C(C)C)C(C)C)=C1C (stereo not given)	nt	21%	3%	19	nt	nt
COc1cccc(/C=N/n2c(C)nc3ccccc3c2=O)c1O	?	-15%	-6%	-15	?	?
CCNC(=O)C1CCCN(C(=O)c2cccc(C(F)(F)F)c2)CC1 (stereo not given)	nt	-17%	-14%	42	nt	nt
O=C(Nc1ccc(SC(F)F)cc1)C1=COCCO1	?	-14%	-28%	-6	-10%	-5%
Cc1onc(-c2c(F)cccc2Cl)c1C(O)c1ccc(F)cc1 (stereo not given)	-5%	?	-15%	27	-1%	-16%
CCOC(=O)C1=CN(Cc2cccc(-c3cccnc3)c2)S(=O)(=O)N(C)C1C (stereo not given)	?	13µM*	?	-17	-3%	4%[9.22 µM]
CC[n+]1c(/C=C2\Sc3ccccc3N2C)ccc2cccc(C)c21	?	0.52µM*	0.52µM*	-100*	-6%	-10%
Cc1nn2c(NCc3ccccn3)cc(C(C)(C)C)nc2c1-c1ccccc1	-3%	?	?	5	2.6µM*	2.9µM*
CCc1ccccc1NC(=O)Nc1cccn(Cc2ccccc2F)c1=O	-7%	?	?	-26	1%	?
SMILES	Chronic BCR inh	DT40 TDP1 no CPT	TDP1 cell CPT	IL1B secr inh	MCF10A rerep	SW480 rereplic
CC(=O)c1ccc(S(=O)(=O)Nc2ccc(-c3ccc(N4CCCCC4)nn3)cc2)cc1	nt	-29%	-29%	nt	nt	nt
CC(=O)N[C@@H](CC(=O)O)C(=O)O	3%	2%	-6%	-107*	-2%	-59%
COc1cccc(-c2cc(C(=O)Nc3nc4ccccc4s3)c3ccccc3n2)c1	19%	26µM*	16µM*	-13	1%	4%
CNC[C@H](CC1CCCCC1)NC[C@H](CO)NCCc1cccc(C(F)(F)F)c1	?	5.8µM*	7.3µM*	-60*	?	?
N#Cc1cnc2c(-c3ccccc3)c(-c3ccccc3)nn2c1N	-3%	18µM*	23µM*	3	-1%	-5%
CCN(CC(=O)NC(C)C)Cc1nc2sc3c(c2c(=O)[nH]1)CCC3	?	4.6µM*	3.3µM*	34	15%	-4%
COc1ccccc1NC(=O)C1=C(C)Nc2nnnn2C1c1cccc(C)c1 (stereo not given)	?	?	?	-1	-2%	1%
N#CC1=C(N)Oc2cc(O)c(C=Nc3ccccc3)cc2C1c1ccccc1 (stereo not given)	?	?	-18%	9	4.1µM*	26%
Cc1cc(C)cc(NC(=O)CSc2oc(-c3ccccc3)nc2S(=O)(=O)c2ccccc2)c1	nt	23µM*	18µM*	nt	nt	nt
COc1ccc(CNC(=O)CCCc2nnc3n(C(C)C)c(=O)c4sccc4n23)cc1	nt	?	-29%	nt	nt	nt
CCOC(=O)C1(Cc2ccc(Cl)cc2)CCN(CCCn2cccn2)CC1	?	21µM*	?	-58*	15%	10%
Cc1cccc(CN2CCN(C(=O)CN(C)C(C)C(=O)Nc3ccc(C(N)=O)cc3)CC2)c1 (stereo not given)	-2%	-29%	-18%	-2	2%	-5%
O=C1c2cccc([N+](=O)[O-])c2C(=O)N1CCO	3%	1%	2%	10	-3%	-6%
CC(C)c1csc(CN2CCC(CO)(Cc3cccc(F)c3)CC2)n1	-2%	23µM*	?	-59*	?	-1%
